Assay outcomes as filed in PubChem.
Most compounds without a hit are left out; they make up all but 12% or so of the library.
JMJD2A Tudor: qHTS Assay for Inhibitors of JMJD2A-Tudor Domain | AlphaScreen JMJD2A-Tudor / H3K4me3 peptide binding | Potency, µM (highest dose often 114 µM), usual class: inhibitors | Lysine-specific demethylase 4A (Homo sapiens), O75164 | hit rate 4.4% among 390,000; note: nearly all actives have a fitted effect of over 50% in size
Target sequence (O75164 whole entry, looked up, the tested form may be a part): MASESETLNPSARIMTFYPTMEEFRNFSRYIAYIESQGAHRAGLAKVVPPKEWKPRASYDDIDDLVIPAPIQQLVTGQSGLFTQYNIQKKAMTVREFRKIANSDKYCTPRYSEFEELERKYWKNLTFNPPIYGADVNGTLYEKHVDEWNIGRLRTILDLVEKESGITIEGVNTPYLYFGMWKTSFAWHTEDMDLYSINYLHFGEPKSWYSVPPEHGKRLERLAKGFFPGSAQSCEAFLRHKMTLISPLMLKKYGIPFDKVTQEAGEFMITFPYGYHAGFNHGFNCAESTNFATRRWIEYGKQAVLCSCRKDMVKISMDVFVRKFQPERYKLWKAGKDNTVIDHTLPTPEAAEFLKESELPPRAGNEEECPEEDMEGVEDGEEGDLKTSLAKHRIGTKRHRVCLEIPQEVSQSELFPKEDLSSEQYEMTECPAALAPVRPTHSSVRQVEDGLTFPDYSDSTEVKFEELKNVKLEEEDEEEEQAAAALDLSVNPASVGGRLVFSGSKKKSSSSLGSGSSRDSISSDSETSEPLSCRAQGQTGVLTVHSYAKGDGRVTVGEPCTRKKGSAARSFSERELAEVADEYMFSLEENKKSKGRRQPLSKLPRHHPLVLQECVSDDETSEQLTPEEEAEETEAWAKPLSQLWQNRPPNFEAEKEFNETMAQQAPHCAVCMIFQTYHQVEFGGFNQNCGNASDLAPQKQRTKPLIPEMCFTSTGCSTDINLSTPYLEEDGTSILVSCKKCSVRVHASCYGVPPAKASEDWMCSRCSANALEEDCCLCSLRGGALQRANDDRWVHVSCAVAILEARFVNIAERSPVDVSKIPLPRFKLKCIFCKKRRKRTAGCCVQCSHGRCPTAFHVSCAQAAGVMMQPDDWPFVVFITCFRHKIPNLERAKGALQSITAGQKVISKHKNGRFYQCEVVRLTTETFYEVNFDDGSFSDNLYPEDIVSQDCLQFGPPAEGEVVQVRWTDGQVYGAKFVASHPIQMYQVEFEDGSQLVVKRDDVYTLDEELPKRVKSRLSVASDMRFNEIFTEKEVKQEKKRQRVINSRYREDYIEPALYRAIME
Sfp inh: qHTS Assay for Inhibitors of Bacillus subtilis Sfp phosphopantetheinyl transferase (PPTase); 4'-phosphopantetheinyl transferase ffp (Bacillus subtilis), Q9F4F7; Potency, µM, usual class: inhibitors; AID 1490, 2009; Biochemical Sfp PPTase activity, qHTS; hit rate 3.5% among 310,000;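 note: the enzyme is Sfp with the accession as filed and its product quenches rhodamine fluorescence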
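Compounds were incubated with enzyme (final 15 nM) for 15 min at room temperature before substrate addition started the reaction. Fluorescence at 525 nm excitation, 598 nm emission was recorded immediately and after 30 minutes.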
HP1b chromo inh: HTS for Inhibitors of HP1-beta Chromodomain Interactions with Methylated Histone Tails. Chromobox protein homolog 1 (Homo sapiens), P83916. AlphaScreen HP1-beta / biotin-H3K9me3 peptide binding. Potency, µM (highest dose often 114 µM), actives largely listed as inhibitors. hit rate 0.56% among 390,000. AID 540317, 2011; note: nearly all actives have a fitted effect of over 70% in size
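HP1-beta protein (50 nM final) preincubated 30 min at room temperature with biotinylated H3(1-18)K9me3 peptide (50 nM) in PBS pH 7.4, 0.01% Tween-20, then compound added for 30 min. AlphaScreen streptavidin donor/nickel chelate acceptor beads (10 ug/mL final), 30 min dark, luminescence read.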
BAZ2B block: qHTS Assay for Inhibitors of BAZ2B; Bromodomain adjacent to zinc finger domain protein 2B (Homo sapiens), Q9UIF8; AlphaScreen BAZ2B-H3K14Ac peptide displacement; Potency, µM (highest dose often 114 µM), most hits filed as inhibitors; hit rate 4.4% among 360,000; note: nearly all actives have a fitted effect of over 60% in size
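In this displacement format the biotinylated H3(5-23) peptide acetylated at Lys14 serves as ligand at 50 nM, with BAZ2B at 50 nM in PBS pH 7.4 containing 0.01% Tween-20. Donor and acceptor beads are 10 ug/mL final.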
G9a block: qHTS Assay for Inhibitors of Histone Lysine Methyltransferase G9a. Potency, µM (series often up to 102 µM), usual class: inhibitors. Histone-lysine N-methyltransferase EHMT2 (Homo sapiens), Q96KQ7. hit rate 8.8% among 350,000. G9a H3K9 monomethylation, AlphaScreen, 2 h; note: nearly all actives have a fitted effect of over 75% in size
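AlphaScreen detection with an anti-monomethyl H3K9 antibody quantified product after a 2 h room-temperature reaction containing 500 nM biotinylated H3K9 peptide, 20 µM SAM and 20 nM enzyme, which had been preincubated 15 min with compound.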
Each line names hits and unclear results; the compound was inactive in the other large screens. Calls come from the whole dose curve; as a rule, active = well fitted curve in the direction sought with a large enough effect; inconclusive = small, poorly fitted or top-dose-only effect, or another doubt; inactive = no such curve, though single readings can be large; an effect the other way counts as inactive or inconclusive.

CCOC(=O)CSc1nc(C2CC2)cc(-c2ccc(Cl)cc2)c1C#N	Sfp inh 18µM
Cc1sc2ncnc(SCC(=O)Nc3ncccc3O)c2c1C	JMJD2A Tudor 63.1µM, BAZ2B block 39.8µM (no result: Sfp inh)
CCOc1ccc(CCNC(=O)c2ccc3c(=O)n4c(nc3c2)CCCCC4)cc1	none
COc1ccc(-n2c(-c3ccc(C)cc3)n[nH]c2=S)cc1	JMJD2A Tudor 20µM, Sfp inh 89.1µM, G9a block 3.98µM
O=C(NC1CCCCCC1)c1ccc(Br)o1	none
Cc1ccc(C)c(SCC(=O)Nc2cccc(S(=O)(=O)NC3=NCCCCC3)c2)c1	none
Cc1ccc(NC(=S)N2CCc3[nH]c4ccccc4c3C2)cc1	JMJD2A Tudor inconclusive, BAZ2B block 25.1µM (no result: G9a block)
O=C(Cn1cnc2c(oc3ccccc32)c1=O)Nc1ccccc1C(F)(F)F	none (no result: Sfp inh)
Nc1ncnc2c1ncn2C1CCCC(CO)O1 (stereo not drawn)	none (no result: Sfp inh, BAZ2B block, G9a block)
O=C(O)c1ccc(N=NN2CCCCC2)cc1	BAZ2B block inconclusive, G9a block 35.5µM
O=C(CNC1CCCCC1)N1CCc2ccccc2C1	JMJD2A Tudor 3.2µM, Sfp inh inconclusive, BAZ2B block 71µM
CN(c1ccccc1C(=O)Nc1ccc2c(c1)n(C)c(=O)n2C)S(C)(=O)=O	none
Cc1ccc(NC(=O)Cc2nn(C)c(=O)c3ccccc23)cc1F	JMJD2A Tudor 35µM
Cc1cc(-c2ccccc2)c2c3c(c(-c4ccccc4)n2n1)c(=O)n(C)c(=O)n3C	BAZ2B block inconclusive
O=C(Nc1nnc(-c2ccncc2)o1)c1ccccc1	JMJD2A Tudor 8.91µM, BAZ2B block 10µM
COc1ccc(-c2cn3cc(Cl)ccc3n2)cc1OC	BAZ2B block inconclusive, G9a block 79µM
CCN(CC)S(=O)(=O)c1cc(NC(=O)C2=COCCO2)ccc1Cl	G9a block 50µM (no result: Sfp inh)
Cc1ccc(NC(=O)CN2C(=O)N/C(=C/c3ccc(C)o3)C2=O)cc1	Sfp inh 10µM, G9a block 35.5µM
Cc1cc(C)n2nc(SCC(=O)N/N=C/c3ccccn3)nc2n1	JMJD2A Tudor 8.9µM, Sfp inh 56µM, G9a block 8.9µM
CCN(CC)CCSc1nc2ccccc2c(=S)n1-c1ccccc1	JMJD2A Tudor 50µM, HP1b chromo inh inconclusive, BAZ2B block inconclusive, G9a block inconclusive
O=C(COc1ccc2ccccc2c1Br)NCc1ccccn1	none
Cc1cc(=O)n2nc(N3CCC(C(=O)NCc4cccnc4)CC3)sc2n1	none
COC(=O)CSc1nc2c(cnn2-c2ccc(Cl)cc2)c(=O)[nH]1	none
Cc1ccc(-c2nc(CN(C)C)cc(CN(C)C)c2O)cc1	JMJD2A Tudor inconclusive, BAZ2B block inconclusive, G9a block 50.1µM
S=c1[nH]c(-c2ccccc2)cn1/N=C/c1ccccc1Br	BAZ2B block inconclusive, G9a block 2.51µM
COc1cccc(/C=N/NC(=O)c2ccc(COc3ccc(Cl)cc3Cl)o2)c1	Sfp inh 0.794µM
COc1ccc(NC(=O)c2coc(=O)c3ccccc23)cc1OC	none (no result: Sfp inh)
CCN1CCN(C(=O)C2CCN(Cc3nc(-c4cccc(Cl)c4)oc3C)CC2)CC1	G9a block inconclusive
Cc1ccc(-n2c(-c3ccncc3)n[nH]c2=S)cc1	JMJD2A Tudor 22.4µM, G9a block 8.91µM
O=C1C2C3CCCC3=C3CCCC3C2C(=O)N1c1ccccc1 (stereo not drawn)	G9a block 20µM
O=C(NCc1ccccn1)C(=O)NCC1OCCN1S(=O)(=O)c1ccc(Cl)cc1 (stereo not drawn)	none
O=C(NCc1ccccn1)C1CCCN(S(=O)(=O)c2cc(Cl)ccc2Cl)C1 (stereo not drawn)	none (no result: Sfp inh, BAZ2B block, G9a block)
Cc1ccccc1CCN1CCCC(CN(C)CC(C)(C)C)C1 (stereo not drawn)	none
Oc1ccc(C(O)CNCCCCCCNCC(O)c2ccc(O)c(O)c2)cc1O (stereo not drawn)	Sfp inh inconclusive (no result: JMJD2A Tudor, HP1b chromo inh, BAZ2B block)
C=C(C)CSC1=C(C#N)C(c2ccsc2)CC(=O)N1 (stereo not drawn)	Sfp inh 28.2µM
O=c1c2ccccc2nnn1CSc1nnc(COc2ccc(Cl)cc2)n1Cc1ccco1	JMJD2A Tudor inconclusive, BAZ2B block inconclusive
COc1ccc(N2CCN(c3nc4c(C)cccn4c(=O)c3/C=C(\C#N)C(N)=O)CC2)cc1	JMJD2A Tudor inconclusive, BAZ2B block 35µM, G9a block 32µM
O=C(O)c1ccccc1-c1cn2cc(Cl)ccc2n1	none
Cc1ccc(CNC(=O)c2ccc(CS(=O)Cc3ccccc3Cl)o2)cc1 (stereo not drawn)	none
COc1ccc(N2CCN(C(=O)c3ccc(CNS(=O)(=O)c4cccc(OC)c4)cc3)CC2)cc1	JMJD2A Tudor inconclusive, BAZ2B block inconclusive, G9a block inconclusive
CCn1c(C)cc(C)c(C#N)c1=O	none
CC(=O)N1N=C(c2ccccc2O)OC1(C)CC(=O)Nc1ccccc1 (stereo not drawn)	BAZ2B block inconclusive, G9a block inconclusive
CCN1CCN(c2ccc(S(=O)(=O)N3CCOCC3)cc2NC(=O)c2ccc(F)cc2Cl)CC1	G9a block 40µM (no result: Sfp inh)
O=C(CSc1ncnc2ccccc12)c1ccco1	JMJD2A Tudor inconclusive, Sfp inh 20µM, HP1b chromo inh inconclusive, G9a block 13µM
Cc1cnc(CNc2cc(-c3ccoc3)ncn2)cn1	Sfp inh 28.2µM (no result: JMJD2A Tudor, HP1b chromo inh, BAZ2B block, G9a block)
CCC(C)c1ccc2oc(-c3ccc(NC(=O)c4ncn[nH]4)cc3)nc2c1 (stereo not drawn)	BAZ2B block inconclusive, G9a block inconclusive
CC(C(=O)NC1C=CS(=O)(=O)C1)N1C(=O)/C(=C/c2ccc(Cl)cc2)SC1=S (stereo not drawn)	JMJD2A Tudor inconclusive, Sfp inh inconclusive, BAZ2B block 22µM (no result: G9a block)
